From PubChem BioAssay AID1347076 (National Center for Advancing Translational Sciences (NCATS), 2019)
Out of some 400,000 compounds screened, about 13,000 (3.2%) were called active. Another 18% or so got no clear call; they are omitted. The sample holds actives, similar compounds and a random draw of the others, so the mix is not that of the screen. A number with no mark means an inactive call. Calls come from the whole dose curve; as a rule, active = well fitted cell-killing curve with a large enough effect; inconclusive = small, poorly fitted or top-dose-only effect, or effect the other way; inactive = flat fitted curve, though single readings scatter.

Test: qHTS assay for MDR1-selective chemotherapeutics: Primary screen using the drug-selected MDR subline cells KB-V1; note: nearly all actives have a fitted effect of over 60% in size
Conditions: KB-V1 MDR cells viability, CellTiter-Glo, 72 h; series mostly up to 46.1 µM; activity change, negative = cytotoxicity: at the top concentration
Procedure, shortened: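 Drug-selected KB-V1 cells, grown in DMEM lacking phenol red with 10% FBS, receive compound titrations; after three days at 37 degrees C, surviving cell ATP is quantified by CellTiter-Glo luminescence and responses normalized and curve-fitted.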
% is set by controls: 0 for no effect and ±100 for the full control effect; potency is the fitted concentration of half-maximal effect.

Row | Compound | activity change, negative = cytotoxicity [%] | Potency
1 | COCCNc1ncnc2c1ncn2[C@H]1CN(Cc2ccc(OC)cc2)C[C@@H](CO)O1 | 3.06 | –
2 | COc1ccc(C(=O)NC2CC2)cc1OC1CCN(Cc2ccc(SC)cc2)CC1 | -8.65 | –
3 | CCCCN(C)S(=O)(=O)c1ccc(C(=O)Nc2sc3c(c2C(N)=O)CC(C)(C)NC3(C)C)cc1 | 0 | –
4 | CC(C)n1ncc2c(C(=O)N3CCN(Cc4cccs4)CC3)cc(C3CC3)nc21 | -27.5 | –
5 | Nc1ncnc2c1ncn2[C@@H]1O[C@H](C(=O)N2CCSC2)[C@@H](O)[C@H]1O | 14.4 | –
6 | COc1ccc(NC(=O)CSc2nc3ncccc3[nH]2)c(OC)c1 | -1.22 | –
7 | COc1ccc(-c2nnc(SCC(=O)Nc3ccc(C(C)C)cc3)nc2-c2ccc(OC)c(OC)c2)cc1OC | 10.8 | –
8 | CCOc1ccccc1NC(=O)Cn1nnc(C(=O)Nc2ccc(C)c(C)c2)c1N | 13 | –
9 | CCN(CCCNC(=O)c1c(C)oc2ncn(CC(C)C)c(=O)c12)Cc1ccccc1 | 2.97 | –
10 | CN(CC(=O)NNC(=O)CNC(=O)c1ccccc1Cl)S(=O)(=O)c1ccc(Cl)cc1 | 0 | –
11 | O=C(C[C@H]1CC[C@@H](NC(=O)c2ccncc2)[C@@H](CO)O1)NCC1CC1 | -2.33 | –
12 | CC1CCN(c2ccc3c(c2)S(=O)(=O)c2cc(C(=O)O)ccc2C3=O)CC1 | -17.6 | –
13 | Cc1cccc(C(=O)N[C@H](C(=O)NCc2cccs2)C(C)C)c1 | – | 9.2 µM (active)
14 | CCOC(=O)C1(C)CCCN(C(=O)c2ccc(F)c(Cl)c2)C1 (stereo unspecified) | 1.02 | –
15 | CCNC(=O)CCc1nc(-c2ccc(C)cc2)no1 | 16.3 | –
16 | CC(=O)NC(c1cccc(F)c1)c1nc(-c2cccc(F)c2)cs1 (stereo unspecified) | 2.12 | –
17 | O=C(Nc1cccc(Cc2ccccc2)c1)Nc1ccc2nc([C@@H]3O[C@H](CO)[C@@H](O)[C@H](O)[C@H]3O)[nH]c2c1 | -6.5 | –
18 | CC(=O)N1CCN(Cc2cc(=O)oc3cc(C)ccc23)CC1 | 23.4 | –
19 | Cc1ccc(C(=O)NCCNC(=O)c2cnccn2)cc1 | -5.06 | –
20 | COc1cccc(/C=N/NC(=O)c2cccc([N+](=O)[O-])c2)c1OS(=O)(=O)c1ccc(C)cc1 | – | 16.4 µM (active)
21 | Cc1ccc(CNC(=O)CN2CCN(Cc3ccc(Cl)cc3)C2=O)cc1 | -13 | –
22 | COC(=O)c1c(-c2cccs2)csc1NC(=O)CSc1ncnc2sc(C)c(C)c12 | – | 18.4 µM (active)

Row | Compound | activity change, negative = cytotoxicity [%] | Potency
23 | COc1cc(OC)c(OC)cc1/C=C1\C=Cc2ccccc21 | -1.45 | –
24 | Cc1cc([N+](=O)[O-])ccc1NC(=O)C1CCCO1 (stereo unspecified) | -0.842 | –
25 | O=C(CN1c2ccccc2S(=O)(=O)c2ccccc21)Nc1cccc(C(F)(F)F)c1 | -7.05 | –
26 | CSc1n[nH]c(-c2ccco2)n1 | -8.81 | –
27 | COc1cc2c(cc1OC)CN(C(=O)c1cc(=O)c3ccccc3o1)CC2 | – | 2.91 µM (active)
28 | COc1ccc(C(=O)NC2CC(C)(C)NC(C)(C)C2)cc1OC | -11.1 | –
29 | C[C@H](CO)N1C[C@H](C)[C@H](CN(C)C(=O)Nc2ccc3c(c2)OCO3)Oc2ncc(Br)cc2C1=O | 0 | –
30 | Cc1c(C(=O)NC2CCCCC2)oc2ccccc12 | -17.7 | –
31 | O=C(Nc1cccc2ccccc12)NC1CC1 | 11.2 | –
32 | Cc1cccc(-n2ncc(C(=O)N3CCN(c4ccc(Cl)cc4)CC3)c2C2CCN(C(=O)OC(C)(C)C)CC2)c1 | -29.7 | –
33 | CCCCc1c(-c2ccc(Br)cc2)ncn1CCc1ccccc1OC | – | 20.6 µM (active)
34 | C=CCn1c(SCC(=O)NCc2ccccc2)nnc1-c1cc(Br)ccc1O | – | 11.6 µM (active)
35 | CC1(Oc2ccc(Cl)cc2)CCN(Cc2csc3ccccc23)C1 (stereo unspecified) | 6.11 | –
36 | CC(=O)N1Cc2cc(C(=O)NCc3cccc(F)c3)nc(-c3cccc(C4=CCCCC4)c3)c2[C@H]1CCO | -10.4 | –
37 | CCCC(=O)Nc1ccc2oc(-c3ccc(O)c(Br)c3)nc2c1 | 0 | –
38 | Cc1cccc(/C=N/NC(=O)CNc2cccc3ccccc23)n1 | – | 14.6 µM (active)
39 | COc1ccc2c(c1)O/C(=C\c1ccccc1O)C2=O | 5.61 | –
40 | Cc1cc(NC(=O)CSc2nnc(-c3ccco3)n2N)no1 | -12.3 | –
41 | CC1(C(=O)NS(=O)(=O)c2ccccc2)CCN1C(=O)C/C=C/c1ccccc1 (stereo unspecified) | 1.3 | –
42 | O=S(=O)(NCc1ccc(Cl)cc1Cl)c1cccs1 | -2.09 | –
43 | Cc1ccccc1C1=NC(C(F)(F)F)(C(F)(F)F)c2c(n(-c3ccc(F)cc3)c(=O)[nH]c2=O)N1 | – | 14.6 µM (active)
44 | CC(C)CCNC(=O)CSc1nc2ccccc2nc1Cc1ccc(Cl)cc1 | 10.5 | –

Row | Compound | activity change, negative = cytotoxicity [%] | Potency
45 | COc1cc(-c2nnc(NC(=O)CS(=O)(=O)c3ccc(Cl)cc3)o2)cc(OC)c1OC | -2.72 | –
46 | CC1=C(C(=O)N(C)C)CC(CC(=O)NCCN2CCOCC2)C(=O)N1Cc1ccccc1 (stereo unspecified) | -5.99 | –
47 | CCn1nc(C)c(/C=N/NC(=O)Cc2ccc(Cl)cc2)c1C | 14.2 | –
48 | CN1OC[C@@H]2CN[C@H](c3ccc(-c4ccccc4)cc3)C[C@@H]21 | -3.02 | –
49 | CC(C)Oc1cccc(-c2cnc(N3CCC(C(N)=O)CC3)s2)c1 | 0 | –
50 | COc1cccc2c1C(=O)c1c(O)c3c(c(O)c1C2=O)CC(O)(C(C)=NNC(=O)c1ccc(Cl)c(Cl)c1)CC3OC1CC(N)C(O)C(C)O1 (stereo unspecified) | – | 23.1 µM (active)
51 | O=C(CSc1nnc(-c2cccs2)n1Cc1ccccc1)N1CCc2ccccc2C1 | 0 | –
52 | Cc1cccc(C)c1N1CCN(S(=O)(=O)N2CCOCC2)CC1 | – | 16.4 µM (active)
53 | O=C(OCC(=O)N1CCCCCC1)c1cccc(Cl)c1Cl | 1.14 | –
54 | Cc1ccc(F)cc1NC(=O)CCSc1nc(-c2ccco2)cc(C(F)(F)F)n1 | -19.2 | –
55 | Cc1ccc(S(=O)(=O)N/N=C\c2cc3c(cc2[N+](=O)[O-])OCO3)cc1 | -14.7 | –
56 | CN(C)c1nc(Nc2ccc(Cl)c(Cl)c2)nc(N(C)C)n1 | -2.76 | –
57 | CC(=O)Nc1ccc(SCC(=O)Nc2ccccc2Oc2ccccc2)cc1 | – | 4.61 µM (active)
58 | O=S(=O)(/N=C(/Nc1ccccn1)c1ccccc1)c1ccc(Cl)cc1 | – | 14.6 µM (active)
59 | COc1ccc(NC(=O)CN2C(=O)CSc3ccc(S(=O)(=O)N4CCC(C)CC4)cc32)cc1 | -1.13 | –
60 | CCc1cccc(NC(=O)Cn2nc(CC)n3c(cc4cc(C)ccc43)c2=O)c1 | -19.3 | –
61 | CSc1nc(-c2ccccc2)nc(C(Cl)Cl)n1 | – | 11.6 µM (active)
62 | COc1ccc(C(=O)O/N=C(\N)Cc2ccc(Cl)cc2Cl)cc1OC | – | 23.1 µM (active)
63 | O=[N+]([O-])c1cc(C(F)(F)F)ccc1NN=C1CCCC1 | 28.7 | –
64 | COc1ccc2c(c1)CCc1c(C(=O)Nc3cc(C)ccc3O)noc1-2 | 11.3 | –
65 | COc1cc(C(=O)NNC(=O)c2ccc(S(=O)(=O)N3CCCCC3)cc2)cc(OC)c1OC | 14.7 | –
66 | Cc1ccc(NC(=S)NC(=O)/C=C/c2ccc(Cl)cc2)cc1 | 4.47 | –

Row | Compound | activity change, negative = cytotoxicity [%] | Potency
67 | CCCCC(O)C1=C[N+](=O)CC=C1 (stereo unspecified) | -8.56 | –
68 | CCN(CC)c1ncnc2c1ncn2[C@H]1CN(Cc2cccs2)C[C@@H](CO)O1 | 1.22 | –
69 | O=C(Nc1cccc(S(=O)(=O)N2CCCCC2)c1)c1cncc(Br)c1 | -2.51 | –
70 | COc1ccccc1-n1c(-c2cc(-c3ccco3)[nH]n2)n[nH]c1=S | 2.88 | –
71 | COc1cc(CN2CCCN(C)CC2)c([N+](=O)[O-])cc1OC | 0 | –
72 | COc1cc2nc(Cl)nc(NCCO)c2cc1OC | -1.83 | –
73 | CC1(C)SC2c3ccccc3C(=O)N2[C@@H]1C(=O)NCc1ccco1 (stereo partly specified) | 3.48 | –
74 | COc1ccc(C(=O)Nc2nc(-c3ccc(OC)cc3)c(-c3ccc([N+](=O)[O-])cc3)s2)cc1 | -2.17 | –
75 | CC1(C(=O)NS(=O)(=O)Cc2cccc(Cl)c2)CCN1C(=O)Cc1ccccc1 (stereo unspecified) | 1.26 | –
76 | Cc1cc(C(=O)OCC(=O)NCc2ccco2)c(C)n1-c1ccccc1 | – | 2.59 µM (active)
77 | Nc1cccc(OCCCCCOc2cccc(N)c2)c1 | -6.44 | –
78 | Cc1nnc(NC(=O)Nc2ccc(Cl)c(Cl)c2)s1 | – | 18.4 µM (active)
79 | CCCN(CC(=O)Nc1ccccc1OC)C(=O)CCC(=O)c1ccc(F)cc1 | – | 10.3 µM (active)
80 | CN(C)S(=O)(=O)c1cccc(NC(=O)Cc2ccsc2)c1 | 5.23 | –
81 | CCOc1ccccc1CNC(=O)c1cnc2c(-c3ccc(OCC)c(OCC)c3)c(C)nn2c1C | 0.381 | –
82 | CC1=NN(C(=O)c2ccc(Br)cc2)C(O)(c2ccccc2)C1 (stereo unspecified) | 9.29 | –
83 | O=C(NC1CC1)c1cccc(Br)c1 | 7.99 | –
84 | Cc1ccc(-c2nnc3ccc(SCC(N)=O)nn23)cc1 | -16.7 | –
85 | CCOc1ncccc1C(=O)OCC(=O)N1c2ccccc2CC1C (stereo unspecified) | 2.4 | –
86 | CCc1nn(CCCC(=O)NCc2ccccc2OC)c(=O)c2cc3occc3n12 | -0.332 | –
87 | Cc1ccc(C)c(NC(=S)NNC(=S)Nc2ccc(C(C)C)cc2)c1 | -25.9 | –
88 | COC(C(=O)Nc1ccc(C(C)=O)cc1)c1ccccc1 (stereo unspecified) | -10.6 | –

Row | Compound | activity change, negative = cytotoxicity [%] | Potency
89 | CCn1c(/C=C/c2ccc([N+](=O)[O-])o2)nc2ccccc2c1=O | – | 5.17 µM (active)
90 | CC1Cc2ccccc2N1C(=O)CSc1nnc(-c2ccc(S(=O)(=O)N3CCCC3)cc2)n1C (stereo unspecified) | – | 16.4 µM (active)
91 | COc1ccc2[nH]c3c(C)c4cc[n+](C)cc4c(C)c3c2c1 | 11.5 | –
92 | Cc1cc2cc(CN(Cc3cccs3)Cc3nnnn3CC3CCCO3)c(=O)[nH]c2cc1C (stereo unspecified) | -10.7 | –
93 | CC(C)C[C@@H]1Cc2[nH][nH]c(=O)c2[C@H](CCc2ccccc2)O1 | -23.4 | –
94 | C[C@H]1Cn2cnc(C(=O)N[C@@H](Cc3c[nH]c4ccccc34)C(=O)OC(C)(C)C)c2C(=O)N1 | -0.784 | –
95 | C[C@H](CO)N1C[C@H](C)[C@@H](CN(C)C(=O)c2cnccn2)Oc2ncc(Br)cc2C1=O | 7.15 | –
96 | COc1ccc(-n2nnc(-c3nsc(NC(=O)c4ccc(C)c(C)c4)n3)c2C)cc1Cl | 0.0477 | –
97 | O=S1(=O)CC(N2CCN(CCO)CC2)CN1Cc1cn(Cc2ccc(Cl)cc2)nn1 (stereo unspecified) | -0.0484 | –
98 | Cc1nc(CNS(=O)(=O)c2cccnc2)cs1 | 0.995 | –
99 | CC(C)c1cccc(C(C)C)c1Nc1cn[nH]c1 | 13.2 | –
100 | Cn1c(=O)c2cc(NC(=O)NCCc3cccs3)ccc2n1Cc1cccc(C(F)(F)F)c1 | 2.61 | –
101 | O=C(O)c1ccccc1-c1cccc2nncn12 | 0.0342 | –
102 | COc1ccc2cc(C(=O)NCC3CCCO3)[nH]c2c1 (stereo unspecified) | -5.71 | –
103 | COc1ccc2c(CNCCc3ccccc3C)c(C(=O)O)n(Cc3ccccc3C)c2c1 | 3.86 | –
104 | CCC(=O)N1CCc2cc(Br)c(S(=O)(=O)NCCN3CCCCC3CC)cc21 (stereo unspecified) | – | 10.3 µM (active)
105 | c1ccc(CCc2nc(-c3ccncc3)no2)cc1 | 3.7 | –
106 | COc1cccc(OCCn2c(-c3ccc(Br)cc3)nc3ccccc3c2=O)c1 | 3.93 | –
